PubChem BioAssay
The source made the active and inactive calls.

Tests used:
[1] = A549 cell viability effects, profiling panel, calcein-AM fluorescence, 48 h, basal (AID 1162); conditions: higher = more signal
[2] = adipocyte viability effects, profiling panel, cell-based, 3T3-L1 adipocytes, calcein-AM fluorescence, 48 h, basal (AID 1163); conditions: 3T3-L1 adipocytes viability, higher = more signal
[3] = HepG2 cell viability effects, profiling panel, calcein-AM fluorescence, 48 h, basal (AID 1164); conditions: higher = more signal
[4] = MM1S cell viability effects, profiling panel, calcein-AM fluorescence, 48 h, basal (AID 1165); conditions: higher = more signal;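 further: viability of MM1S multiple myeloma cells under basal unstimulated conditions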
[5] = basal RPMI8226 viability, no added stimulus, profiling panel, cell-based, calcein-AM fluorescence, 48 h, PK04 Diversity Set (AID 1166); conditions: RPMI8226 myeloma viability, higher = more signal;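 further: cells grown under basal conditions without added stimulus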
[6] = basal HepG2 mitochondrial membrane potential changes, profiling panel, cell-based, JC-1 fluorescence, 24 h, 100 nL compound (AID 1167); conditions: higher = more signal
[7] = basal 3T3-L1 adipocyte mitochondrial potential changes, profiling panel, cell-based, JC-1 fluorescence, 3T3-L1 adipocytes, 24 h, 100 nL compound (AID 1168); conditions: JC-1 mitochondrial fluorescence, higher = more signal, called active from +8 up or from −8 down
[8] = basal RPMI8226 mitochondrial membrane potential changes, profiling panel, cell-based, JC-1 fluorescence, 24 h, 100 nL compound (AID 1169); conditions: RPMI8226 myeloma, JC-1 mitochondrial potential fluorescence, higher = more signal
[9] = basal MM1S mitochondrial membrane potential changes, profiling panel, cell-based, JC-1 fluorescence, 24 h, 100 nL compound (AID 1170); conditions: higher = more signal
[10] = A549 lung cancer cell viability effects, profiling panel, resazurin fluorescence, 24 h, PK04 Diversity Set (AID 1171); conditions: higher = more signal, called active from +8 up or from −8 down
Further: test concentration not given here.

Structure (SMILES)	z-score [1]	z-score [2]	z-score [3]	z-score [4]	z-score [5]	z-score [6]	z-score [7]	z-score [8]	z-score [9]	z-score [10]
CC(CO)N1C(=O)[C@@H]2C3C(=O)OCCC/C=C\[C@H]3OC23C=CCN(CCN2CCOCC2)C(=O)[C@@H]13 (stereo not given in full)	-0.31	-0.414	0.755	1.92	0.435	0.559	-0.109 (inactive)	0.357	-1.07	-0.7 (inactive)
CC(C)(C)OC(=O)CC[C@]1(C(N)=O)N=C(c2ccc(OCCCO)cc2)O[C@H]1c1ccccc1	-0.73	0.13	-0.61	-0.415	0.37	-1.26	-0.709 (inactive)	0.816	0.335	-0.164 (inactive)
CO[C@H]1O[C@H](CO)[C@@H](OC(=O)Nc2ccc(Br)cc2)[C@@H]2OC(=O)[C@H](Cc3cccc(Br)c3)C/C=C/C[C@@H](Cc3cccc(Br)c3)C(=O)O[C@@H]12	0.193	0.461	0.31	-1.37	-0.228	-0.741	1.78 (inactive)	-0.209	-0.456	-2.1 (inactive)
COCCCNC(=O)[C@@]1(Sc2ccc(C)cc2)CC(=O)N(Cc2ccccc2Cl)[C@@H]1c1ccc(CO)cc1	0.102	0.381	-0.646	0.661	-0.218	-0.627	-0.554 (inactive)	0.118	-2.29	1.76 (inactive)
COC(=O)[C@]1(Cc2ccccc2)N=C(c2ccc(OCCCO)cc2)O[C@@H]1c1ccccc1N=[N+]=[N-]	-2.41	0.574	-5.44	-3.61	-3.66	-2.75	-0.223 (inactive)	-1.13	-2.9	-2.87 (inactive)
C=C[C@H](C)[C@@H](OC(=O)Nc1ccc(SC)cc1)c1ccc(O)c2ccccc12	-0.89	0.0148	-1.87	-2.68	-4.27	-3.23	-0.475 (inactive)	-0.934	-1.59	-0.774 (inactive)
C[N+](C)(C)CCCC[C@@H]1NC(=O)[C@@H]2C[C@H](C(=O)NCCCCCCNC(=O)CS)[C@H](c3ccc(O)cc3)N2C1=O	-0.617	-0.0068	-0.0675	-0.14	-0.385	0.439	-0.888 (inactive)	-0.111	-0.432	-0.382 (inactive)
CC(C)[Si](C#CCCCC#N)(Oc1ccccc1Br)C(C)C	0.551	-0.924	0.235	-0.887	-0.181	-0.247	-0.183 (inactive)	-0.756	0.2	-0.0106 (inactive)
COc1ccc([Si](C)(C)[C@H]2[C@H](CCO)O[C@@]3(C(=O)N(Cc4ccccc4)c4ccc(N5CCCCC5=O)cc43)[C@@H]2C)cc1	-0.0531	-0.627	-3.62	-2.03	-4.53	2	0.355 (inactive)	-0.781	0.363	-2.68 (inactive)
COC(=O)[C@@]1(Cc2ccccc2)[C@H]2c3cc(C(=O)N4CCCC4)n(Cc4ccc(O)c(OC)c4)c3C[C@H]2CN1C(=O)c1ccccc1	0.114	0.0713	0.876	-1.27	-1.65	0.848	-1.63 (inactive)	0.332	-0.601	-1.5 (inactive)
CN1C(=O)C2C=CC(C(O)c3ccc(F)cc3)N(N(c3ccccc3)c3ccccc3)C2C1=O (stereo not given)	-0.631	-2.01	0.153	0.0431	-0.462	-1.03	-0.802 (inactive)	0.399	-1.03	-0.867 (inactive)
C=CC[C@@]1(C(=O)N2CCCCC2)N=C(c2ccc(OCCCO)cc2)O[C@@H]1c1ccccc1CN=[N+]=[N-]	-0.933	0.952	0.192	-1.09	-3.66	1.47	-0.307 (inactive)	-1.01	-0.18	-1.5 (inactive)
COCC(=C=CC[C@@H](O)c1ccc(OCCO)cc1)C[C@@H](O)c1ccccn1	-0.583	-0.936	-0.239	-0.149	-0.349	-0.964	-0.522 (inactive)	0.375	-0.719	0.192 (inactive)
CN1C(=O)C2C=CC(C(O)C=Cc3ccc([N+](=O)[O-])cc3)N(Nc3ccccc3)C2C1=O (stereo not given)	-0.598	-1.6	-0.432	-0.655	-0.997	-1.53	-1.48 (inactive)	-0.634	-0.681	-0.408 (inactive)
COCCOC(=O)N1C(=O)[C@@]2(c3cc(C#CCCO)ccc31)[C@H](c1ccc(OCCO)cc1)N1[C@H](c3ccccc3)[C@H](c3ccccc3)OC(=O)[C@H]1[C@@H]2C(N)=O	0.617	0.435	1.35	-0.109	-0.804	-0.72	-0.456 (inactive)	-0.899	-0.0462	0.215 (inactive)
O=C1[C@H]2C=C(I)[C@H](C[C@@H]2OCCCCO)[C@@]12CO2	-0.292	-0.393	-0.66	-0.739	-0.954	-1.71	-0.431 (inactive)	-1.13	-0.509	0.109 (inactive)
C=CCN(Cc1ccccc1)C(=O)C(c1cccs1)N(C(=O)/C=C\C(=O)O)c1ccc(CCOCCO)cc1 (stereo not given)	0.631	0.007	0.97	1.82	0.526	0.427	0.319 (inactive)	0.697	-1.06	-0.52 (inactive)
CCCCCCCCCCC(O)C1C=CC2C(=O)NC(=O)C2N1Nc1ccc(Cl)cc1Cl (stereo not given)	-4.55	0.061	-3.5	-3.8	-4.21	-3.53	-0.354 (inactive)	-0.931	-1.08	-1.52 (inactive)
CCOC(=O)C[C@H]1[C@H](OC(=O)c2ccc(-c3ccccc3)cc2)[C@@H](NC(=O)c2ccccc2)c2cc(OCCCO)ccc2N1C(=O)Cc1ccc(OC)cc1	0.437	0.0615	0.66	-0.536	-0.345	2.23	0.285 (inactive)	0.157	0.617	-0.0451 (inactive)
COc1cc2c(cc1O)C(c1cccs1)N(Cc1cccc(OC(F)(F)F)c1)CC2 (stereo not given)	-2.79	-0.0814	-2.37	-3.14	-4.49	-2.21	-0.019 (inactive)	-0.774	-1.77	-1.98 (inactive)
CCCCCN1CC=CC23O[C@@H]4C=CCOC(=O)[C@@H]4[C@H]2C(=O)N(C(C)CO)[C@@H]3C1=O (stereo not given in full)	-0.33	-0.093	-0.177	-0.425	-0.0937	-0.714	0.282 (inactive)	-0.704	-0.212	0.0264 (inactive)
CS(=O)(=O)CCOC(=O)C1=CC(CCCO)=CC(C2CC2)N(Cc2cc3c(cc2Br)OCO3)C=C1C(=O)OCCS(C)(=O)=O (stereo not given)	1.25	0.385	0.862	-0.538	-0.246	3.31	0.262 (inactive)	-0.41	-1.37	0.796 (inactive)
O=C1C2C=CC(C(O)c3cc(C(F)(F)F)cc(C(F)(F)F)c3)N(Nc3ccccc3)C2C(=O)N1c1ccccc1 (stereo not given)	1.3	-1.48	0.662	-2.24	-3.52	-4.32	-1.36 (inactive)	-0.982	-0.994	0.626 (inactive)
NC(=O)[C@@H]1[C@H]2C(=O)O[C@H](c3ccccc3)[C@H](c3ccccc3)N2[C@H](c2ccc(OCCO)cc2)[C@@]12C(=O)Nc1ccc(C#CC3=CCCCC3)cc12	-0.985	1.06	-3.51	-3.28	-4.06	-2.81	0.396 (inactive)	-0.834	-1.71	-1.01 (inactive)
CC(C)C(=C=CC[C@H](O)c1ccc(CO)o1)CCO	-0.0934	-0.33	-0.0026	-1.25	-0.2	-0.427	-0.0538 (inactive)	-0.533	0.019	-0.507 (inactive)
O=C1OCC=C[C@H]2OC34C=CCN(CCN5CCOCC5)C(=O)[C@H]3N(CCO)C(=O)[C@@H]4[C@@H]12 (stereo not given in full)	-0.157	0.196	0.804	-0.635	-0.253	-0.464	0.00617 (inactive)	-0.299	0.292	-0.124 (inactive)
CC(=CC1CCCCC1)[C@@H](NC(=O)c1cccnc1)c1ccc(-c2ccccc2)cc1	-1.3	-0.671	-1.63	-2.15	-2.59	-2.99	-1.26 (inactive)	0.597	-0.462	1.49 (inactive)
O=C(O)C1N=C(c2ccc(OCCCO)cc2)N(c2ccccc2)O1 (stereo not given)	-0.906	0.135	-0.0572	0.569	-0.547	-0.142	0.663 (inactive)	-1.22	-0.228	0.417 (inactive)
CCCC=C(CCC)[C@@H](NC(=O)OCC(C)C)c1ccccc1	-0.628	0.722	-0.927	-0.0228	-1.71	0.485	-0.594 (inactive)	0.0132	-0.558	0.292 (inactive)
COc1ccc([C@H]2OC[C@@H]3CCC(=O)N32)cc1	-0.245	-0.315	-0.0392	-0.804	0.502	0.0252	-0.139 (inactive)	-0.225	-0.1	0.109 (inactive)
